The assay concerns Trypanosoma brucei. The assay is described as follows: Trypanosoma brucei 72 hour study. Format: functional, organism-based. The arrangement: scale not given: in the data most compounds retested in dose-response had high values.

The values that follow come from ChEMBL document CHEMBL3988442, “University of Dundee, Small-Polar-MMV Screening Library” (2021).

About 960 (1.5%) of roughly 66,000 compounds showed an effect of 50% or more. For the sample, strong results were picked, then their nearest neighbours and some compounds at random.

For `COc1ccc(CN(Cc2c[nH]cn2)CC2CCCO2)c(OC)c1.O=C(O)CC(O)(CC(=O)O)C(=O)O` (centres undefined), the “Percent Effect” value (30.3 µM, […]) is given as 4.059%.

For the compound `Cc1nc(-c2ccc(F)c(F)c2)cc(C2CCNCC2)n1.Cl`, the “Percent Effect” value (30.3 µM, […]) is reported as 101.1%.

For the compound `CN(C)CCn1c2c(ccc1=O)CC(NC(=O)NC1CCCC1)CC2.O=C(O)C(F)(F)F` (centres undefined), the “Percent Effect” value (30.3 µM, […]) is reported as -38.22%.

With `CN(C)CCN1C2(CCN(Cc3nccs3)C2)c2ccccc2S1(=O)=O.O=C(O)C(F)(F)F.O=C(O)C(F)(F)F` (centres undefined), the “Percent Effect” value (30.3 µM, […]) is reported as -461.1%.

Consider `CCCNC(=O)c1cc2c(s1)CCN2C(=O)c1ccccc1`, for which the “Percent Effect” value (30.3 µM, […]) came out at -5.969%.

On to `O=C(NCCc1cccs1)[C@H]1CO[C@H]2CCN(C3CCC3)C[C@H]2C1.O=C(O)C(F)(F)F`, for which the “Percent Effect” value (30.3 µM, […]) stood at -77.19%.

With `Cl.Clc1ccc(-c2ccc(C3CNCCO3)nc2)cc1` (centres undefined), the “Percent Effect” value (30.3 µM, […]) is reported as 98.64%.

For the compound `Cc1c[nH]c(CN2CCC3(CCCN(Cc4ccc(F)c(F)c4)C3)C2)n1` (centres undefined), the “Percent Effect” value (30 µM, 30.03 µM) was 12.03%.

As for `COc1ccc(CN2CCc3nnc(COCCN(C)C)n3CC2)cc1.O=C(O)C(F)(F)F.O=C(O)C(F)(F)F`, under “30.3 µM, […]”, the “Percent Effect” value was -2.661%.

Take `CCOCC1CN(C(=O)Cc2ccccn2)Cc2cnn(C)c21.O=C(O)C(F)(F)F.O=C(O)C(F)(F)F` (centres undefined): the “Percent Effect” value (30.3 µM, […]) is reported as -7.447%.

As to `COc1cc(C)c(C)cc1S(=O)(=O)NCC(O)c1cccn1C` (centres undefined), the “Percent Effect” value (30.3 µM, […]) was determined as 93.04%.

On to `CC1=C(C#N)C(=O)NC(=O)/C1=C\c1c(C)nn(-c2ccccc2)c1O`, for which the “Percent Effect” value (30.3 µM, […]) is listed as 8.75%.

For the compound `COc1ccc2c(c1)nc1n2[C@@H](CNC(=O)c2cccnc2)COC1`, the “Percent Effect” value (30.3 µM, […]) is -10.65%.

For `CN1CCC(c2n[nH]cc2-c2ccnc(N)c2)C1` (centres undefined), the “Percent Effect” value (30.3 µM, […]) is -5.978%.

In the case of `NCC(c1ccccc1)N1CCc2sccc2C1` (centres undefined), the “Percent Effect” value (30 µM, 30.03 µM) is 35.83%.

As to `Cc1ccsc1C(=O)N1CCC2(CC(C(=O)N(C)C(C)C)=NO2)C1` (centres undefined), for the setting “30 µM, 30.03 µM”, the “Percent Effect” value is listed as -54.71%.

With `CNC(=O)CC1CCN(Cc2nc(-c3ccc(SC)cc3)oc2C)CC1`, the “Percent Effect” value (30.3 µM, […]) is listed as 15.19%.

Turning to `Cc1csc2c(N3CCNC(C(=O)NCc4cccnc4)C3)ncnc12` (centres undefined), the “Percent Effect” value (30 µM, 30.03 µM) was -5.987%.

Take `Cc1cnn(C2CCCN(C(=O)Cc3c(C)nn(C)c3C)C2)c1` (centres undefined): where the note is “30.3 µM, […]”, the “Percent Effect” value is -16.8%.

`Cc1ncoc1C(=O)N1CCn2c(COCC3CC3)cnc2C1C` (centres undefined): the “Percent Effect” value (30.3 µM, […]) was 10.54%.

In the case of `Cc1nc(C2(O)CCCNCC2)sc1CCOc1ccccc1Cl.Cl` (centres undefined), the “Percent Effect” value (30.3 µM, […]) is listed as 102.3%.

Take `CN(C)[C@@H]1CN(C(=O)CCc2ccccc2)[C@@H]2CCCO[C@H]12.O=C(O)C(F)(F)F`: the “Percent Effect” value (30.3 µM, […]) is recorded as -48.96%.

With `Nc1cc(-c2c[nH]nc2C2CCN(C(=O)C3CCCC3)C2)ccn1` (centres undefined), the “Percent Effect” value (30.3 µM, […]) was found to be 38.23%.

In the case of `COCC1CN(Cc2ccoc2)Cc2nn(C)cc21.O=C(O)C(F)(F)F` (centres undefined), the “Percent Effect” value (30 µM, 30.03 µM) is 26.18%.

Consider `Cc1c(C)n(-c2ccccn2)c2nc3c(c(N)c12)CCCC3`, for which, where the note is “30 µM, 30.03 µM”, the “Percent Effect” value was found to be 65.81%.

`CSc1ccc(C(CN)N2CCc3sccc3C2)cc1` (centres undefined): the “Percent Effect” value (30 µM, 30.03 µM) was -3.703%.

As to `CCCN1CCCC(O)(c2nc(C)c(COc3ccccc3)s2)CC1` (centres undefined), under “30.3 µM, […]”, the “Percent Effect” value was 37.82%.

For the compound `O=C(O)C1CN(c2cncc(Cc3ccccc3F)n2)C1`, where the note is “30.3 µM, […]”, the “Percent Effect” value is listed as -23.43%.

Take `CCc1noc(CS(=O)(=O)c2cccc(OC)c2)n1`: the “Percent Effect” value (30.3 µM, […]) amounted to -11.01%.

Turning to `Cc1n[nH]cc1CNC1(c2ccc(Br)cc2)CC1`, the “Percent Effect” value (30.3 µM, […]) is on record as -166.2%.

As for `CC(C)(C)CN1CC(O)CN(C(=O)c2cccc(C(F)(F)F)c2)CC1=O` (centres undefined), for the setting “30.3 µM, […]”, the “Percent Effect” value is listed as -4.351%.

Take `CCCC(=O)N(CCCN1CCOCC1)c1nc2c(F)cccc2s1.Cl`: for the setting “30.3 µM, […]”, the “Percent Effect” value was 24.42%.

Turning to `O=C(O)C(F)(F)F.O=C(c1cscn1)N1CCCC2(CCN2Cc2cccc(F)c2)C1` (centres undefined), under “30.3 µM, […]”, the “Percent Effect” value was 27.36%.

On to `COCCNC(=O)c1cc2c(c3ccccc3n2C)n1C(=O)N(C)C`, for which the “Percent Effect” value (30 µM, 30.03 µM) is reported as 28.71%.

For the compound `CCCc1cncnc1N1CCC(NCCc2ccc(O)cc2)CC1`, the “Percent Effect” value (30 µM, 30.03 µM) was -6.649%.

Take `Brc1cccnc1OC1CCNCC1.Cl`: for the setting “30 µM, 30.03 µM”, the “Percent Effect” value is listed as -18.95%.

Consider `CO[C@@H]1CCN(C(=O)c2ccccn2)[C@H]1Cc1ccccc1.O=C(O)C(F)(F)F`, for which, under “30.3 µM, […]”, the “Percent Effect” value is reported as 3.29%.

In the case of `O=C(O)C(F)(F)F.O=C(c1ccccc1)N1C[C@H]2CCC[C@@]2(COCc2ccncc2)C1`, the “Percent Effect” value (30 µM, 30.03 µM) is -75.85%.

For the compound `Cc1ccc(CN2CCN(C3CCCC3)CC2CCO)o1` (centres undefined), the “Percent Effect” value (30 µM, 30.03 µM) is listed as -4.422%.

With `COc1ccc2c(c1)CN(c1nc(C)cc(C)n1)CC2`, the “Percent Effect” value (30.3 µM, […]) worked out at 100.3%.

Regarding `Cc1oc(-c2cc(F)cc(F)c2)nc1CN1C[C@@H](C)NC[C@@H]1C`, where the note is “30.3 µM, […]”, the “Percent Effect” value came to 16.81%.

With `c1cnc(N2CCC3(CCCN(CC4CCCCC4)C3)C2)cn1` (centres undefined), the “Percent Effect” value (30.3 µM, […]) is -7.519%.

Consider `CC(C)CC(=O)N1CC(=O)c2sc(Nc3ccc(C#N)cc3)nc2C1`, for which the “Percent Effect” value (30.3 µM, […]) is -13.31%.

As to `CCc1nc(NCC(=O)N2CCOCC2)c2c(n1)c(C)nn2CC`, the “Percent Effect” value (30 µM, 30.03 µM) is 60.24%.

For `Cc1ccccc1SC1CCN(C(=O)C2CNCC(=O)N2)CC1` (centres undefined), the “Percent Effect” value (30.3 µM, […]) was 6.741%.

As to `CCOC(=O)C1(Cc2ccccc2)CCCN(Cc2nccn2CC)C1` (centres undefined), the “Percent Effect” value (30.3 µM, […]) was 95.74%.

For the compound `CN(C)C(=O)CN1C(=O)C[C@@H]2[C@@H]1CCN2Cc1cccc(C#N)c1.O=C(O)C(F)(F)F`, where the note is “30.3 µM, […]”, the “Percent Effect” value is on record as -180.8%.

Take `COCCn1ccc2cc(NC(C)=O)ccc21`: the “Percent Effect” value (30 µM, 30.03 µM) was 20.32%.

For the compound `Cc1ccc(C)c(OCc2nnc(SCC3CCCN(C)C3)o2)c1` (centres undefined), the “Percent Effect” value (30.3 µM, […]) was 77.52%.

Regarding `COCC(=O)N1CCCCC1c1nc(N(C)C)ncc1-c1cc(C)no1` (centres undefined), the “Percent Effect” value (30.3 µM, […]) amounted to -6.324%.

As to `CCNC(=O)[C@@H]1C[C@@H](N)CN1Cc1ccc(Sc2ccc(C)cc2)o1`, the “Percent Effect” value (30.3 µM, […]) was 100.1%.

As for `Cn1nc(C(=O)N2CCOCC2)cc1C(=O)Nc1c(Cl)cccc1Cl`, the “Percent Effect” value (30 µM, 30.03 µM) is -27.89%.

With `CCNC(=O)[C@@H]1C[C@H](N)CN1Cc1ccc(-c2cc[nH]n2)o1`, the “Percent Effect” value (30.3 µM, […]) was -17.36%.

Take `Cc1ccccc1-c1cc(NC(=O)NC2CC2)n(CCO)n1`: where the note is “30.3 µM, […]”, the “Percent Effect” value was determined as 80.61%.
